# According to PubChem BioAssay:
# Several values for one entry are separate records, joined by “and”; a condition that tells them apart may be missing. Equal values may be shown once. Inconclusive results are not listed. Some structures have more than one record in an assay (separate samples or runs), and their calls can disagree. Activity calls are given as the source filed them.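 Rule for the calls, unless noted: active = compounds whose cell count with miR-34 switched on is under 0.7 times the count with it off; inactive = the rest.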
# How the values were obtained:
# [1] = compounds altering viability of human ES cells (AID 493140; call rule not given here;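 note: cells exposed to compounds for four days before counting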); settings: human embryonic stem cell survival screen; stronger effect = higher value
# [2] = P. berghei load reduction in hepatocytes – cell-based, HepG2, luciferase luminescence, HepG2 viability, primary screen (AID 624349; in the data active = parasite load remaining mostly below about 12%, no sharp cut-off; inactive = mostly above about 10%;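 note: 100% = mean of DMSO negative control wells on the same plate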); settings: P. berghei liver stage in HepG2, luciferase luminescence, concentration not given here; parasite load remaining: stronger effect = lower value; viability: measured here: HepG2 viability without parasites
# [3] = Wnt pathway potentiators raising nuclear beta-catenin – imaging, WNT3A-conditioned medium, mouse C2C12, NPC library, primary screen (AID 1117326; in the data active = nuclear beta-catenin stimulation mostly above about 4.2%, no sharp cut-off; inactive = mostly below about 10%); settings: stronger effect = higher value
# [4] = stimulators of insulin release from INS-1E, primary screen, cell-based, 5 mM glucose, NPC library (AID 1117329;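 active = compound raises insulin release from rat beta cells at 5 mM glucose, no numeric limit stated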); settings: rat INS-1E insulin secretion, at 10 µM, stronger effect = higher value
# [5] = growth inhibition of GSK3B-pretreated HCT116 cells – cell-based, CellTiter-Glo, 0.2 to 20 µM (AID 1117336;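 active = compounds lowering colon cancer cell viability after pretreatment blocking the GSK3B kinase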); settings: HCT116 viability after GSK3B inhibitor, at 20 µM, stronger effect = higher value
# [6] = inhibition of endothelial tube formation, primary screen, imaging, VEGF stimulated, CD31 staining, tube area, NPC library (AID 1117340;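 active = compound that reduces growth-factor-driven endothelial tube area in a mixed cell culture, no cutoff stated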); settings: VEGF-stimulated ADSC/ECFC co-culture, at 10 µM, stronger effect = higher value
# [7] = GLP1 release stimulators, primary, NCI-H716, NPC library (AID 1117341;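 active = compound raises GLP1 secretion from the human gut endocrine cells, with no numeric limit stated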); settings: NCI-H716 cells, at 10 µM, stronger effect = higher value
# [8] = HCT116 colon cancer cell growth inhibition, primary screen, CellTiter-Glo luminescence, NPC library (AID 1117342;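 active = compounds that lower survival of HCT116 colon cancer cells in the luminescence readout, no numeric limit stated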); settings: at 20 µM (top of the series)
# [9] = reduced SW480 viability measured with CellTiter-Glo, NPC library, primary (AID 1117343;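 active = compounds that lower viability of the colon cancer cells in the luminescence readout, with no numeric limit stated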); settings: CellTiter-Glo luminescence; at 20 µM (top of the series) unless noted
# [10] = NPC library primary testing for decreased DLD-1 cell viability via CellTiter-Glo (AID 1117346;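 active = compounds that lower survival of DLD-1 colon cancer cells in the luminescence readout, no cutoff given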); settings: DLD-1 viability, CellTiter-Glo luminescence; at 20 µM (top of the series)
# [11] = viability loss with induced miR-34 in A549 – imaging, A549 dox-inducible miR-34, nuclei and caspase counts, primary screen (AID 1347080); settings: A549 miR-34 inducible, Hoechst nuclei count, 48 h
# [12] = MELAS cybrid and Rieske KO viability enhancers – cell-based, MELAS cybrids, Rieske KO mouse fibroblasts, CellTiter-Glo, primary screen (AID 1508586;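 active = mean z-score across replicates of 1.96 or higher in either the MELAS or the Rieske mutant cell line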;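 note: z relative to plate mean and SD of compound and empty wells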); settings: low glucose
# [13] = target: NAD(+) hydrolase SARM1 (Homo sapiens) (UniProt Q6SZW1); assay: blocking NAD cleavage by SARM1 SAM-TIR – cell lysate, NAD-Glo luminescence (AID 1508614;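 active = compound whose remaining NAD level is above about 45 nM, limit read from the data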;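 note: higher remaining NAD means stronger inhibition of SARM1 NADase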); settings: SAM-TIR HEK293T lysate NADase, at 1 µM, stronger effect = higher value
# [14] = target: ATP-dependent translocase ABCB1 (Homo sapiens) (UniProt P08183); assay: P-glycoprotein substrate transport blockade – cell-based (AID 377; in the data active = fluorescence slope change above about 50%); settings: MDR1-expressing cells, fluorescent substrate accumulation slope; stronger effect = higher value; concentration not given here
# [15] = galactose survival enhancers in mitochondrial complex I cybrids – cell-based, galactose medium, ATP luminescence, primary screen (AID 1645843;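 active = z-score of at least 1.8 in each of two replicates, scored against plate mean and spread of sample wells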;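 note: positive z means more ATP and so rescue of galactose-driven cybrid death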); settings: complex I mutant cybrid cells, 72 h, stronger effect = higher value
# [16] = target: Mitogen-activated protein kinase 7 (Homo sapiens) (UniProt Q13164); assay: Gal4-ERK5 driven luciferase induction – cell-based, HTS, primary screen (AID 1508626;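 active = luciferase signal above three times the same-plate solvent-only control wells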;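 note: luciferase driven by Gal4-ERK5 fusion binding five Gal4 sites before minimal TATA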); settings: HeLa Gal4-ERK5 transactivation, 18 h, at 5 µM, stronger effect = higher value
# [17] = stronger effect = lower value, cell number ratio, induced over uninduced
# [18] = measured here: relative caspase fold change +Dox/-Dox
# [19] = measured here: total cells with miR-34 induction, stronger effect = lower value
# [20] = measured here: total cells without miR-34 induction
# [21] = MELAS cybrid survival, CellTiter-Glo 48 h, stronger effect = higher value
# [22] = Rieske KO mouse fibroblast survival, CellTiter-Glo 72 h
# Sequence of NAD(+) hydrolase SARM1 (Homo sapiens) (Q6SZW1 whole entry, looked up): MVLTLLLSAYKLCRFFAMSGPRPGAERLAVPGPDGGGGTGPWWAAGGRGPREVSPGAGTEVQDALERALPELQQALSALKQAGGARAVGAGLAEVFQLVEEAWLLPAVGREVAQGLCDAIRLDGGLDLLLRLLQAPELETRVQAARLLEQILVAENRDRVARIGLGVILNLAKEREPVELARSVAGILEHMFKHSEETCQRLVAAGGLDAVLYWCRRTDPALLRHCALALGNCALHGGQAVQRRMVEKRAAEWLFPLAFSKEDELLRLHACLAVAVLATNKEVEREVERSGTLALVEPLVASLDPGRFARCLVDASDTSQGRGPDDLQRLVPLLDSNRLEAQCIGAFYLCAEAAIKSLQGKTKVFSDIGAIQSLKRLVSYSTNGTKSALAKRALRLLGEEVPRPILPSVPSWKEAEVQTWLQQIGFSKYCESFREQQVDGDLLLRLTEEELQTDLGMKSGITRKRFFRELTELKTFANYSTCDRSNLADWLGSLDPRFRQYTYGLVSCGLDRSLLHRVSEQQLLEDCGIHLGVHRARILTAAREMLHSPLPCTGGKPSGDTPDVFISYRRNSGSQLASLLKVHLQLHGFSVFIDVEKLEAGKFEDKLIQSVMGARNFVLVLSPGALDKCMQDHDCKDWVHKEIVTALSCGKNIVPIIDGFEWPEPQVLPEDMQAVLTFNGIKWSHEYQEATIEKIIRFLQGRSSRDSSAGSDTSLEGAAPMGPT
# Sequence of ATP-dependent translocase ABCB1 (Homo sapiens) (P08183 whole entry, looked up): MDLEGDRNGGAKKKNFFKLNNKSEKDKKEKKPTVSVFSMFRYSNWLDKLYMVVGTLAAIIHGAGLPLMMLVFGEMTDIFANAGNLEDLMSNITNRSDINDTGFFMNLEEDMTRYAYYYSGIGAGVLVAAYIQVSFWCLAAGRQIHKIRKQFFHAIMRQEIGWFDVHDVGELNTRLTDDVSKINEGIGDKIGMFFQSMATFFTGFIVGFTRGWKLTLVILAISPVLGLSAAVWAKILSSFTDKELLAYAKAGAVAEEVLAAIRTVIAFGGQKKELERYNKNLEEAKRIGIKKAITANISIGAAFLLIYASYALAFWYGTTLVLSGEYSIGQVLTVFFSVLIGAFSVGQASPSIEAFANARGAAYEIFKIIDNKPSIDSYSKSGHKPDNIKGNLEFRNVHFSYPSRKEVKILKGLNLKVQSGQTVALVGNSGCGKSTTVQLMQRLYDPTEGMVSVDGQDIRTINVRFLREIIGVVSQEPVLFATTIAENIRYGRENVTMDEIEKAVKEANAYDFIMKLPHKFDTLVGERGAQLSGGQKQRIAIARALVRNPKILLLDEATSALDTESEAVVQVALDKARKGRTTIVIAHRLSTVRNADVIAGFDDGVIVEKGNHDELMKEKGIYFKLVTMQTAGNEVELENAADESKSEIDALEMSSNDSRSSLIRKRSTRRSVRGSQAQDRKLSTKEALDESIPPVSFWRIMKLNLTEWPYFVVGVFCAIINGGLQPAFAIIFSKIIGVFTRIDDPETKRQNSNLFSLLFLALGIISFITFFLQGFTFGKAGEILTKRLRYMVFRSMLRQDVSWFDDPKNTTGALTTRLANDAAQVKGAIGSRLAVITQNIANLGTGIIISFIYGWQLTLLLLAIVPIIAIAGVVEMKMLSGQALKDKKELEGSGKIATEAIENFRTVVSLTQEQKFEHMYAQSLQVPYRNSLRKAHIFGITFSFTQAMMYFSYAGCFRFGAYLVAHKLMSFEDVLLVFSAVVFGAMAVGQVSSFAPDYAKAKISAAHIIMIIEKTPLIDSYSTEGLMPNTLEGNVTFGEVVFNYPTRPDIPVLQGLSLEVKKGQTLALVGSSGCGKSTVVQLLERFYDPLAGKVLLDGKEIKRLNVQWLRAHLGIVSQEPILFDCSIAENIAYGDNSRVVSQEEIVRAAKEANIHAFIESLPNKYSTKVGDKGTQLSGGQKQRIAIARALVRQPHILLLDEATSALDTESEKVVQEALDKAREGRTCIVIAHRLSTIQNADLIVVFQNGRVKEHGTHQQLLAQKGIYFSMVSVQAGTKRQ
# Sequence of Mitogen-activated protein kinase 7 (Homo sapiens) (Q13164 whole entry, looked up, the tested form may be a part): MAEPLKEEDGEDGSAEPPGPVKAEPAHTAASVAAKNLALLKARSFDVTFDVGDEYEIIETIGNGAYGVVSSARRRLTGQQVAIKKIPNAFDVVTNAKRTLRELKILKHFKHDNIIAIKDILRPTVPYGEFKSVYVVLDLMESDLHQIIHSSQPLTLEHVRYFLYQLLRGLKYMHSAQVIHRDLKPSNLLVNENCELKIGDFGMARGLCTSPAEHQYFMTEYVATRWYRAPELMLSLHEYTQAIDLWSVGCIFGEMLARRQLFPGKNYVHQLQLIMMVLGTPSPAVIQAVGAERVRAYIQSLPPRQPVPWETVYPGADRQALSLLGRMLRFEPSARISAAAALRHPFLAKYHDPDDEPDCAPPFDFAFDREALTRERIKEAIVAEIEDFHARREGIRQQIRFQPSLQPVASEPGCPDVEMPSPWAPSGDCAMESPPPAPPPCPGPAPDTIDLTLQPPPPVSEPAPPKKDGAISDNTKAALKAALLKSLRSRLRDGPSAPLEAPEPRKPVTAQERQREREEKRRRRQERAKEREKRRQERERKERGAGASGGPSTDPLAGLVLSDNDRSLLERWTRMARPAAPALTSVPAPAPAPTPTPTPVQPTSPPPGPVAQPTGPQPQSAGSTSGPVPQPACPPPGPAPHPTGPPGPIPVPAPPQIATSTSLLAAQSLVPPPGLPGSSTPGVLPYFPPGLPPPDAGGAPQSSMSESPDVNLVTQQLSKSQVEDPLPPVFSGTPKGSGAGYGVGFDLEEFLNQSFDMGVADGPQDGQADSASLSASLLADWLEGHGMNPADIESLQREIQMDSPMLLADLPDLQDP
structure (smiles),measurement,setting,value
CC(=O)OCC(=O)[C@@]1(O)CC[C@H]2[C@@H]3CCC4=CC(=O)C=C[C@]4(C)[C@@]3(F)[C@@H](O)C[C@@]21C,survival,[1],8 (inactive)
same,parasite load remaining,[2],53.1% (inactive) and 126% (inactive)
same,viability,[2],50.3% and 103%
same,nuclear beta-catenin stimulation,[3]; at 10 µM,0.8% (inactive)
same,nuclear beta-catenin stimulation,"[3]; stimulation, at 2 µM",0%
same,insulin secretion stimulation,[4],-2.1% (inactive)
same,viability decrease,[5],9.45% (inactive)
same,tube area decrease,[6],-21.7% (inactive)
same,GLP1 secretion stimulation,[7],3.3% (inactive)
same,inhibition of viability,[8],-4.3% (inactive)
same,viability decrease (inhibition),[9],42.5% (inactive)
same,viability decrease (inhibition),[10],23% (inactive)
same,fold change,[11]; [17],0.893 (inactive)
same,fold change,[11]; [18],1.25
same,cell count,[11]; [19],4910
same,cell count,[11]; [20],5500
same,z-score,[12]; [21],-1.23 (inactive)
same,z-score,[12]; [22],0.0318
same,remaining NAD,[13],10 nM (inactive)
OCCOCCN1CCN(C(c2ccccc2)c2ccc(Cl)cc2)CC1 (configuration not stated),fluorescence slope change,[14],127% (active)
same,survival,[1],12.3 (inactive)
same,parasite load remaining,[2],40.8% (inactive) and 106% (inactive)
same,viability,[2],45.3% and 147%
same,nuclear beta-catenin stimulation,[3]; at 10 µM,3.6% (inactive)
same,nuclear beta-catenin stimulation,"[3]; stimulation, at 2 µM",2.4%
same,insulin secretion stimulation,[4],4.2% (inactive)
same,viability decrease,[5],-78.9% (inactive)
same,tube area decrease,[6],28% (inactive)
same,GLP1 secretion stimulation,[7],13.3% (inactive)
same,inhibition of viability,[8],38.2% (inactive)
same,viability decrease (inhibition),[9],46.4% (inactive)
same,viability decrease (inhibition),[10],14.4% (inactive)
same,fold change,[11]; [17],0.893 (inactive) and 0.907 (inactive) and 0.862 (inactive)
same,fold change,[11]; [18],1.48 and 0.309 and 0.812
same,cell count,[11]; [19],8690 and 7710 and 8370
same,cell count,[11]; [20],9730 and 8500 and 9700
same,z-score,[12]; [21],-0.954 (inactive) and -0.244 (inactive) and -0.546 (inactive)
same,z-score,[12]; [22],0.434 and -0.172 and -0.069
same,z-score,[15],-0.645 (inactive)
COc1cc(C)c(C=CC(C)=CC=CC(C)=CC(=O)O)c(C)c1C,nuclear beta-catenin stimulation,[3]; at 10 µM,1% (inactive)
same,nuclear beta-catenin stimulation,"[3]; stimulation, at 2 µM",1.9%
same,insulin secretion stimulation,[4],2.8% (inactive)
same,viability decrease,[5],61.5% (active)
same,tube area decrease,[6],45.4% (active)
same,GLP1 secretion stimulation,[7],-3.9% (inactive)
same,inhibition of viability,[8],52.1% (active)
same,viability decrease (inhibition),[9],70.9% (active)
same,viability decrease (inhibition),[10],78.6% (active)
same,fold change,[11]; [17],0.847 (inactive)
same,fold change,[11]; [18],1.06
same,cell count,[11]; [19],6840
same,cell count,[11]; [20],8080
same,z-score,[12]; [21],-0.108 (inactive)
same,z-score,[12]; [22],0.793
O=P(O)(O)OC(CO)CO,nuclear beta-catenin stimulation,[3]; at 10 µM,0.1% (inactive)
same,nuclear beta-catenin stimulation,"[3]; stimulation, at 2 µM",0.7%
same,insulin secretion stimulation,[4],1.2% (inactive)
same,viability decrease,[5],3.9% (inactive)
same,tube area decrease,[6],14.1% (inactive)
same,GLP1 secretion stimulation,[7],-1.6% (inactive)
same,inhibition of viability,[8],-0.7% (inactive)
same,viability decrease (inhibition),[9],-2% (inactive)
same,viability decrease (inhibition),[10],-3.3% (inactive)
same,fold change,[11]; [17],0.854 (inactive)
same,fold change,[11]; [18],0.424
same,cell count,[11]; [19],8550
same,cell count,[11]; [20],10000
same,z-score,[12]; [21],0.561 (inactive)
same,z-score,[12]; [22],-0.261
same,z-score,[15],0.385 (inactive)
COc1nccnc1NS(=O)(=O)c1ccc(N)cc1,nuclear beta-catenin stimulation,[3]; at 10 µM,1.5% (inactive)
same,nuclear beta-catenin stimulation,"[3]; stimulation, at 2 µM",3.9%
same,insulin secretion stimulation,[4],1.7% (inactive)
same,viability decrease,[5],3.6% (inactive)
same,tube area decrease,[6],2.9% (inactive)
same,GLP1 secretion stimulation,[7],2.7% (inactive)
same,inhibition of viability,[8],6.8% (inactive)
same,viability decrease (inhibition),[9],-1.3% (inactive)
same,viability decrease (inhibition),[10],-5.6% (inactive)
same,fold change,[11]; [17],0.87 (inactive)
same,fold change,[11]; [18],0.163
same,cell count,[11]; [19],9240
same,cell count,[11]; [20],10600
same,z-score,[12]; [21],0.483 (inactive)
same,z-score,[12]; [22],-0.166
same,z-score,[15],-0.33 (inactive)
CC(C)Nc1cccnc1N1CCN(C(=O)c2cc3cc(NS(C)(=O)=O)ccc3[nH]2)CC1,parasite load remaining,[2],42.2% (inactive)
same,viability,[2],102%
same,nuclear beta-catenin stimulation,[3]; at 10 µM,0.8% (inactive)
same,nuclear beta-catenin stimulation,"[3]; stimulation, at 2 µM",-0.4%
same,insulin secretion stimulation,[4],-1.5% (inactive)
same,viability decrease,[5],-11.6% (inactive)
same,tube area decrease,[6],-1.5% (inactive)
same,GLP1 secretion stimulation,[7],2.1% (inactive)
same,inhibition of viability,[8],28.8% (inactive)
same,viability decrease (inhibition),[9],0.9% (inactive)
same,viability decrease (inhibition),[10],-21.2% (inactive)
same,fold change,[11]; [17],0.904 (inactive)
same,fold change,[11]; [18],1.31
same,cell count,[11]; [19],9200
same,cell count,[11]; [20],10200
same,z-score,[12]; [21],0.775 (inactive) and 1.98 (active)
same,z-score,[12]; [22],0.201 and 1.19
same,z-score,[15],0.98 (inactive)
O=c1[nH]c(=O)c2[nH]c(=O)[nH]c2[nH]1,nuclear beta-catenin stimulation,[3]; at 10 µM,-2.4% (inactive)
same,nuclear beta-catenin stimulation,"[3]; stimulation, at 2 µM",-1.6%
same,insulin secretion stimulation,[4],-0.2% (inactive)
same,viability decrease,[5],-5.9% (inactive)
same,tube area decrease,[6],8.1% (inactive)
same,GLP1 secretion stimulation,[7],-2.2% (inactive)
same,inhibition of viability,[8],-5.8% (inactive)
same,viability decrease (inhibition),[9],-9.2% (inactive)
same,viability decrease (inhibition),[10],9.1% (inactive)
same,fold change,[11]; [17],0.877 (inactive)
same,fold change,[11]; [18],0.666
same,cell count,[11]; [19],8320
same,cell count,[11]; [20],9490
same,z-score,[12]; [21],0.618 (inactive)
same,z-score,[12]; [22],0.253
same,z-score,[15],0.705 (inactive)
C=CCNC(N)=S,nuclear beta-catenin stimulation,[3]; at 10 µM,5.1% (inactive)
same,nuclear beta-catenin stimulation,"[3]; stimulation, at 2 µM",2.3%
same,insulin secretion stimulation,[4],-0.8% (inactive)
same,viability decrease,[5],-2.15% (inactive)
same,tube area decrease,[6],-31.3% (inactive)
same,GLP1 secretion stimulation,[7],-0.3% (inactive)
same,inhibition of viability,[8],-19.1% (inactive)
same,viability decrease (inhibition),[9],23.8% (active)
same,viability decrease (inhibition),[10],-4.7% (inactive)
same,fold change,[11]; [17],0.867 (inactive) and 0.831 (inactive)
same,fold change,[11]; [18],1.24 and 0.686
same,cell count,[11]; [19],7540 and 8140
same,cell count,[11]; [20],8690 and 9790
same,z-score,[12]; [21],-0.239 (inactive)
same,z-score,[12]; [22],-0.148
same,remaining NAD,[13],10 nM (inactive)
Cc1ncc(C[n+]2csc(CCO)c2C)c(N)n1,fluorescence slope change,[14],80.3% (active)
same,survival,[1],12.6 (inactive)
same,parasite load remaining,[2],161% (inactive) and 60.9% (inactive)
same,viability,[2],98.2% and 74.9%
same,nuclear beta-catenin stimulation,[3]; at 10 µM,-1.9% (inactive)
same,nuclear beta-catenin stimulation,"[3]; stimulation, at 2 µM",-0.8%
same,insulin secretion stimulation,[4],3.8% (inactive)
same,viability decrease,[5],-12.9% (inactive)
same,tube area decrease,[6],-6.7% (inactive)
same,GLP1 secretion stimulation,[7],-1.3% (inactive)
same,inhibition of viability,[8],5% (inactive)
same,viability decrease (inhibition),[9],7.9% (inactive)
same,viability decrease (inhibition),[10],1.8% (inactive)
same,fold change,[11]; [17],0.836 (inactive)
same,fold change,[11]; [18],1.04
same,cell count,[11]; [19],8780
same,cell count,[11]; [20],10500
same,z-score,[12]; [21],0.823 (inactive)
same,z-score,[12]; [22],0.201
same,remaining NAD,[13],10 nM (inactive)
same,luciferase signal,[16],44 AU (inactive)
O=C(O)COC(=O)Cc1ccccc1Nc1c(Cl)cccc1Cl,survival,[1],18.6 (inactive)
same,parasite load remaining,[2],25.9% (inactive) and 102% (inactive) and 21.3% (inactive)
same,viability,[2],47% and 92.7% and 77%
same,nuclear beta-catenin stimulation,[3]; at 10 µM,1.1% (inactive)
same,nuclear beta-catenin stimulation,"[3]; stimulation, at 2 µM",-1%
same,insulin secretion stimulation,[4],3.2% (inactive)
same,viability decrease,[5],30.7% (inactive)
same,tube area decrease,[6],-0.5% (inactive)
same,GLP1 secretion stimulation,[7],1% (inactive)
same,inhibition of viability,[8],26% (inactive)
same,viability decrease (inhibition),[9],83.7% (active)
same,viability decrease (inhibition),[10],20.5% (inactive)
same,fold change,[11]; [17],0.899 (inactive) and 0.88 (inactive)
same,fold change,[11]; [18],1.19 and 1.2
same,cell count,[11]; [19],8790 and 10000
same,cell count,[11]; [20],9770 and 11400
same,z-score,[12]; [21],-0.0312 (inactive) and 0.298 (inactive)
same,z-score,[12]; [22],-0.0287 and -0.406
same,remaining NAD,[13],10 nM (inactive)
same,z-score,[15],0.67 (inactive)
